Assay results from publication PMC4336329 (PLoS ONE, 2015).
Hit rate of the full screen: of about 310,000 compounds, about 14,000 (4.5%) showed an effect of 50% or more. Effects have a minus sign here. The full list was thinned out, with strong results kept by preference.

target: human ether-à-go-go-related gene (hERG) potassium channel (human, UniProt Q12809); test: primary screen, population patch clamp on CHO cells stably expressing hERG; higher = less effect of the substance
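Note: peak tail current of the secondary pulse compared with the same well before compound.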

human ether-à-go-go-related gene (hERG) potassium channel, sequence (Q12809 whole entry, looked up): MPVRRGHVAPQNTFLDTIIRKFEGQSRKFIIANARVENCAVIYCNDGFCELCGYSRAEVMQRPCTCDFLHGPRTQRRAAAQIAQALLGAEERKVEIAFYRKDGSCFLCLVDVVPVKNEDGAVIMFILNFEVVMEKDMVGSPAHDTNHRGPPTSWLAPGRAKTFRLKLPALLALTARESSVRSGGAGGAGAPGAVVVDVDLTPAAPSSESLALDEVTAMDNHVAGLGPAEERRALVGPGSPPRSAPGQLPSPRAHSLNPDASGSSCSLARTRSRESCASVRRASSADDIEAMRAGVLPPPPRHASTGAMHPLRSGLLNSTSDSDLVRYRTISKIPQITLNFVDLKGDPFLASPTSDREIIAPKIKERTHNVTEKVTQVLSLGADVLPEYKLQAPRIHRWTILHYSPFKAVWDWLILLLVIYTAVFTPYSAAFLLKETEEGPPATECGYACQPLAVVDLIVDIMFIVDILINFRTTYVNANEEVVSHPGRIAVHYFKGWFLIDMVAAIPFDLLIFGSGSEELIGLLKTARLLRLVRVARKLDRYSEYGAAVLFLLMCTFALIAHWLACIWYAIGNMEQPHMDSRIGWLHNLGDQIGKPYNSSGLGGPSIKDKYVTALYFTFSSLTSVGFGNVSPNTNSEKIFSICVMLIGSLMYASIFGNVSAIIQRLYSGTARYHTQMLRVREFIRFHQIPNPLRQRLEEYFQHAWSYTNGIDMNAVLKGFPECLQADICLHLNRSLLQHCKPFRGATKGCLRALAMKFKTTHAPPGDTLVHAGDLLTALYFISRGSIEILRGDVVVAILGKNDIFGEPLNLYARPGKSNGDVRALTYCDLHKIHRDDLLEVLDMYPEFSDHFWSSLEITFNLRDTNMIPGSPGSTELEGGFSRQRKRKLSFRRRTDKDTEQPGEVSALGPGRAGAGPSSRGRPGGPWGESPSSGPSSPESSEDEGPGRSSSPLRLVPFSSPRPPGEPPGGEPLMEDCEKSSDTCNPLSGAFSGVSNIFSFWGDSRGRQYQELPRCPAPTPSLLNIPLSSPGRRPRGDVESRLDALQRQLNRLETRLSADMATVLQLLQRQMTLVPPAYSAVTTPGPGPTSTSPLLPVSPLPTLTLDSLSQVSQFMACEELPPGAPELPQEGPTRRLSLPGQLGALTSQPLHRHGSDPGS

Compared with `CC(=O)OC(C(=O)Nc1nccs1)c1ccccc1` (centres unmarked), `COCC(C)NC(=O)CSc1ncnc2sc(-c3ccccc3)cc12` (centres unmarked) is lower in “hERG current change (%, negative = inhibition) at 10uM” value: 2.26% for the first, -10.1% for the second.

Compared with `CC(C)CCNC(=O)c1nn(Cc2ccccc2)c(=O)c2ccccc12`, `CC(C)CNC(=O)c1nn(Cc2ccccc2)c(=O)c2ccccc12` is lower in “hERG current change (%, negative = inhibition) at 10uM” value: 5.59% for the first, -16% for the second.

Compared with `O=C(c1nn(Cc2ccccc2)c(=O)c2ccccc12)N1CCN(c2ccccn2)CC1`, `O=C(c1nn(-c2ccccc2)c(=O)c2ccccc12)N1CCN(c2ccccn2)CC1` is higher in “hERG current change (%, negative = inhibition) at 10uM” value: -66.3% for the first, -16.5% for the second.

First: CC(=O)c1ccc(N2CCN(C(=O)c3nn(Cc4ccccc4)c(=O)c4ccccc34)CC2)cc1
Second: O=C(c1nn(Cc2ccccc2)c(=O)c2ccccc12)N1CCc2ccccc2C1
The “hERG current change (%, negative = inhibition) at 10uM” value of the first is lower: -75.1% for the first, -29% for the second.

Going from `CC(=O)c1ccc(N2CCN(C(=O)c3n[nH]c4ccccc34)CC2)cc1` to `O=C(c1ccc(Cn2c(=O)[nH]c3ccccc3c2=O)cc1)N1CCN(c2ccccn2)CC1`, the “hERG current change (%, negative = inhibition) at 10uM” value rises from -34.3% to 0.196%.

Compared with `CC(C)N(CCNC(=O)c1nn(Cc2ccccc2)c(=O)c2ccccc12)C(C)C`, `CC(C)Cc1ccc(C(C)C(N)=NCCc2ccccc2)cc1.Cl` (centres unmarked) is lower in “hERG current change (%, negative = inhibition) at 10uM” value: -66.1% for the first, -67.5% for the second.

Compared with `O=[N+]([O-])c1cccc(S(=O)(=O)Nc2ccc(S(=O)(=O)N3CCCC3)cc2)c1`, `Cc1cccc(NS(=O)(=O)c2cc3c4c(c2)CCC(=O)N4CCC3)c1` is lower in “hERG current change (%, negative = inhibition) at 10uM” value: 2.95% for the first, -21.6% for the second.

Compared with `O=C(CSc1nnc(NC(=O)c2c(F)cccc2F)s1)NC1CC1`, `O=C(Nc1cccnc1)c1ccc([N+](=O)[O-])s1` is lower in “hERG current change (%, negative = inhibition) at 10uM” value: 21.9% for the first, -20.1% for the second.

First: COC(=O)c1cccc(Oc2cccc(Cl)n2)c1
Second: Clc1ccc(COc2ccccn2)cc1Cl
The “hERG current change (%, negative = inhibition) at 10uM” value of the first is higher: 14.7% for the first, -6.01% for the second.

Going from `OCCOCCn1c(C(CO)Nc2nc(-c3ccc(F)cc3)cs2)nc2ccccc21` (centres unmarked) to `O=C(O)COCC(=O)Nc1ccc(OCCc2ccccc2)cc1`, the “hERG current change (%, negative = inhibition) at 10uM” value rises from -29.4% to 11.8%.

Going from `COc1ccc(N(CC(=O)NCc2ccccc2OC)S(=O)(=O)c2ccccc2[N+](=O)[O-])c(OC)c1` to `O=C(COc1ccc([N+](=O)[O-])cc1)NCc1ccccc1`, the “hERG current change (%, negative = inhibition) at 10uM” value falls from 3.17% to -38.9%.

Compared with `CN(C)Cc1c(C(=O)N/N=C/C=C/c2ccccc2)nnn1-c1nonc1N`, `CN(C)c1ccc(/C=N/NC(=O)c2ccc3c(c2)OCCO3)cc1` is higher in “hERG current change (%, negative = inhibition) at 10uM” value: -24.9% for the first, 9.93% for the second.

First: COC(=O)Nc1ccc(OC)c(OC)c1
Second: COc1cc(NC(=O)C2CC(c3cccc(Br)c3)=NO2)cc(OC)c1OC (centres unmarked)
The “hERG current change (%, negative = inhibition) at 10uM” value of the first is higher: 4.01% for the first, -11.6% for the second.

Going from `COc1ncnc2c1sc1nc(-c3ccccc3)c3c(c12)CCCC3` to `COc1cc(/C=C(/C#N)C(=O)Nc2ccccc2)c(Br)cc1OCc1ccc(C(=O)O)cc1`, the “hERG current change (%, negative = inhibition) at 10uM” value falls from 15.6% to 9.98%.

Going from `COc1ccc(-c2nc(C#N)c(N3CCC(C(N)=O)CC3)o2)cc1` to `Cc1ccc(-c2nc(C#N)c(N3CCC(C(N)=O)CC3)o2)cc1`, the “hERG current change (%, negative = inhibition) at 10uM” value falls from -15.6% to -23.7%.

Going from `CCN1CCN(c2oc(-c3ccc(OC)cc3)nc2C#N)CC1` to `CCOc1ccc(-c2nc(C#N)c(N3CCN(CC)CC3)o2)cc1`, the “hERG current change (%, negative = inhibition) at 10uM” value falls from -45.6% to -47.3%.

Compared with `CN1CCN(c2oc(-c3ccc([N+](=O)[O-])cc3)nc2C#N)CC1`, `CCN1CCN(c2oc(-c3ccc([N+](=O)[O-])cc3)nc2C#N)CC1` is higher in “hERG current change (%, negative = inhibition) at 10uM” value: -66.1% for the first, -53.1% for the second.

First: CCOc1ccc(-c2nc(C#N)c(N3CCN(C)CC3)o2)cc1
Second: N#Cc1nc(-c2ccc([N+](=O)[O-])cc2)oc1N1CCCCC1
The “hERG current change (%, negative = inhibition) at 10uM” value of the first is lower: -32.5% for the first, 14.5% for the second.

Going from `CC(C)(C)c1ccc(-c2nc(C#N)c(N3CCC(C(N)=O)CC3)o2)cc1` to `CC(=O)Cn1c(N2CCC(Cc3ccccc3)CC2)nc2c1c(=O)[nH]c(=O)n2C`, the “hERG current change (%, negative = inhibition) at 10uM” value rises from -63.3% to 10.3%.

Compared with `COCCN(C(=S)Nc1ccc(C(C)C)cc1)C(C)c1cccs1` (centres unmarked), `CC(C)Cc1ccc(C(C)C(=O)Nc2ccc(O)cc2)cc1` (centres unmarked) is higher in “hERG current change (%, negative = inhibition) at 10uM” value: 8.26% for the first, 11.3% for the second.

Compared with `CCC(C)(C)n1c(=O)[nH]c2c(c1=O)CCC2`, `CCC(CC)NC(=O)CCCSc1nc2ccccc2[nH]1` is higher in “hERG current change (%, negative = inhibition) at 10uM” value: 6.59% for the first, 22.3% for the second.

Compared with `CC(C)Cc1ccc(C(C)C(N)=Nc2ccc(O)cc2)cc1.Cl` (centres unmarked), `CC(C)Cc1ccc(C(C)C(=N)N)cc1.Cl` (centres unmarked) is higher in “hERG current change (%, negative = inhibition) at 10uM” value: -80.2% for the first, -6.14% for the second.

Going from `CC(C)Cc1ccc([C@H](C)C(=O)O)cc1` to `COc1ccc(CCN=C(N)C(C)c2ccccc2)cc1OC.Cl` (centres unmarked), the “hERG current change (%, negative = inhibition) at 10uM” value rises from 7.11% to 11.4%.

Going from `COc1ccccc1N1CCN(C(=O)c2ccccc2Oc2ccccc2)CC1` to `Cc1cccc(N(CC(O)CON=C2c3ccccc3-c3ccccc32)S(C)(=O)=O)c1` (centres unmarked), the “hERG current change (%, negative = inhibition) at 10uM” value rises from -25.7% to 15.1%.

First: COc1ccc(CCNC(=O)COc2ccc([N+](=O)[O-])cc2)cc1
Second: COc1ccc(CNC(=O)COc2ccc([N+](=O)[O-])cc2)cc1
The “hERG current change (%, negative = inhibition) at 10uM” value of the first is higher: -31.1% for the first, -64.5% for the second.

Going from `COc1ccc(OCC(=O)NNC(=S)NC(=O)c2ccc([N+](=O)[O-])cc2)cc1` to `COc1ccc(P(=O)(COc2ccc([N+](=O)[O-])cc2)c2ccc(OC)cc2)cc1`, the “hERG current change (%, negative = inhibition) at 10uM” value falls from 15.6% to -71%.

Going from `O=C(COc1ccc([N+](=O)[O-])cc1)NCc1cccnc1` to `O=C(COc1ccc([N+](=O)[O-])cc1)NCc1ccncc1`, the “hERG current change (%, negative = inhibition) at 10uM” value falls from -33.4% to -67.6%.

Going from `COc1ccc(CNC(=O)COc2ccc(OC)cc2)cc1` to `CN(C)c1ccc(P(=O)(COc2ccc([N+](=O)[O-])cc2)c2ccc(N(C)C)cc2)cc1`, the “hERG current change (%, negative = inhibition) at 10uM” value falls from 13.8% to -41.9%.
